This is one part of a sample in which hits are shown more often than they occur.
RMI FANCM FP: blocks RMI1/RMI2 complex binding to FANCM MM2 peptide | 0.58% of 70,000 active | AID 1159607 | FP signal (polarization) at 33 µM | Fluorescence polarization, RMI core complex with F-MM2 peptide; active compounds read low; in the data active means FP signal below about 40
Hits are given with their value; 0 = inactive; ! = repeats disagree.

SMILES | RMI FANCM FP
O=C(Nc1cccc2nsnc12)c1cc(Cl)ccc1NS(=O)(=O)c1cccc2nsnc12 | 0
Cc1ccc(CCN2CSC(=S)N(CCc3ccc(C)cc3)C2)cc1 | 0
CCC1CCCCN1S(=O)(=O)c1ccc(C(=O)Nc2nc(-c3cc4cccc(OC)c4o3)cs2)cc1 (centres undefined) | 19
COc1ccc(C)c2sc(NC(=O)/C=C/c3cccs3)nc12 | 0
CCc1ccc(NC(=O)Cn2nc3ccc(SC4CCCCC4)nn3c2=O)cc1 | 0
CCNc1nc(SCc2ccc([N+](=O)[O-])cc2)nc2sc3c(c12)CCC(C)C3 (centres undefined) | 0
O=C(CSc1nccc(-c2cccs2)n1)c1cc(-c2ccc(Cl)c(Cl)c2)no1 | 12
Cc1ccc(C(C)C)c(OCC(=O)N=Nc2c(O)[nH]c3ccc([N+](=O)[O-])cc23)c1 | 11
CS(=O)(=O)N1CCC(C(=O)NCC2(c3cccs3)CCCC2)CC1 | 0
CCOC(=O)c1cc(-c2ccc(N)cc2)oc1C | 0
O=C(NC(=O)c1csc([N+](=O)[O-])c1)NN1CCOCC1 | 0
O=C(O)c1cccc2cccc(-c3cccc4cccc(C(=O)O)c34)c12 | 0
CN1CCN(c2nc(-c3ccc([N+](=O)[O-])cc3)nc3ccccc23)CC1 | 0
COc1ccc(F)cc1S(=O)(=O)N1CCN(c2ccc(-c3ccc(F)cc3)nn2)CC1 | 0
Cc1ccc(S(=O)(=O)N2CCCC2C(=O)Nc2cc(C)nn2C)cc1 (centres undefined) | 0
c1csc(-c2ccnc(SCc3ccc4nonc4c3)n2)c1 | 0
Cc1noc(C)c1C(=O)N1CCCCC1c1ccccn1 (centres undefined) | 0
COC(=O)/C(C#N)=C(\C#N)c1ccc(Br)o1 | 26
FC(F)(F)Oc1ccc(-n2[nH]nnc2=S)cc1 | 0
Cn1ccc(C(=O)Nc2nnc(-c3cccc(S(C)(=O)=O)c3)o2)n1 | 0
Cc1cc(NC(=O)C2CCN(S(=O)(=O)c3ccc(Cl)s3)CC2)n(C)n1 | 0
CCC(C(=O)Nc1cc(-c2cccs2)nn1-c1nc(C)c(C)c(=O)[nH]1)c1ccccc1 (centres undefined) | 0
CCOC(=O)c1c(C)oc2c1c(CN1CCN(c3ccccc3)CC1)c(O)c1ccccc12 | 0
O=C(O)c1ncccc1Br | 0
COC(=O)c1ccccc1OC1OC(CO)C(O)C(O)C1O (centres undefined) | 0
SMILES | RMI FANCM FP
COc1cn(CC(=O)Nc2cccc3ccccc23)c(CN2CCN(c3ccc(F)cc3)CC2)cc1=O | 35
CC(C)C(=O)N1CCc2ccc(NS(=O)(=O)Cc3ccc(F)cc3)cc2C1 | 0
OCc1ccccc1O[C@@H]1O[C@H](CO)[C@@H](O)[C@H](O)[C@H]1O | 0
CN(C)c1ccc(/C=C/c2ccccc2)cc1 | 0
COc1ccc(-c2cc(-c3ccc(C)c(C)c3)nc3sc(C(=O)Nc4nsc(-c5ccc(Cl)cc5)n4)c(N)c23)cc1 | 0
Cc1oc(-c2ccc(Cl)cc2[N+](=O)[O-])cc1C(=O)Nc1ccc(S(N)(=O)=O)cc1 | 13
O=c1cc(CN2CCOCC2)c2cc3c(cc2o1)CCC3 | 0
CN(C)c1ccc(/C=C/c2ccncc2)cc1 | 25
NC(=O)c1ccsc1NC(=O)c1cc(-c2ccccc2)nc2ccccc12 | 0
CCNc1nc(SCc2ccc([N+](=O)[O-])cc2)nc2sc3c(c12)CCN(C)C3 | -31
C[C@H](NC(CCc1ccccc1)C(=O)O)C(=O)N1CCC[C@H]1C(=O)O (some centres undefined) | 34
COc1ccc2nc(-c3ccc(OC)c(NS(=O)(=O)c4cc(C)cc(C)c4)c3)cn2n1 | 0
COc1ccc(CC(=O)Nc2cccc(-c3cn4nc(OC)ccc4n3)c2)cc1 | 0
Cc1ccc2sc(N3CCN(C(=O)/C=C/c4ccc([N+](=O)[O-])cc4)CC3)nc2c1C | 0
CCOC(=O)c1ccc(NC(=O)CCc2c(C)[nH]c(=O)[nH]c2=O)cc1 | 0
O=C(CC1CCCCN1S(=O)(=O)c1ccccc1)Nc1ccc(Oc2ccccc2)cc1 (centres undefined) | 0
CSC(=NC(C)(C)C)N/N=C\c1cc(Cl)cc(Cl)c1O | 0
N#Cc1c(SCC(=O)Nc2ccccc2)nc2c(c1-c1ccc(OCc3ccccc3)cc1)CCCC2 | 0
O=C(Cc1csc(NC(=O)Nc2cccc(Cl)c2)n1)NCc1cccs1 | 0
C[C@]12CC[C@@H]3c4ccc(OS(=O)(=O)O)cc4CC[C@H]3[C@@H]1CCC2=O | 33!
C#CC1(NC(=O)/C=C/C(=O)O)CCCCC1 | 0
COc1ccc(CCC(=O)N2CCN(Cc3nc(-c4ccco4)cs3)CC2)cc1 | 0
CSc1ccc(C(=O)Nc2nnc(-c3cc(C)nn3C)o2)cc1 | 0
CCOC(=O)c1c(NC(=O)c2ccc(OCC)cc2)sc2c1CCC2 | 0
CC(=O)Oc1cccc2c1C(=O)c1c(OC(C)=O)cc(C(=O)O)cc1C2=O | 34
SMILES | RMI FANCM FP
CC12CCC(C(=O)N3CCC(C(=O)O)CC3)(CC1=O)C2(C)C (centres undefined) | 0
O=C(CCc1ccc(O)cc1)N/N=C\C=C\c1ccccc1 | 0
COc1ccccc1-c1nc(=S)c(C(C)=O)c(C)[nH]1 | 0
NS(=O)(=O)c1ccc(NC(=O)CSc2nc3ccccc3s2)cc1 | 0
Cn1c(=O)n(CC(=O)c2ccccc2)c(=O)c2c(N3CCN(C(=O)c4ccco4)CC3)ccnc21 | 0
Cc1ccc2sc(=NC(=O)c3ccn(C)n3)n(C)c2c1C | 0
COC(=O)Cn1c(=NC(=O)c2ccc(F)cc2)sc2cc(OC)ccc21 | 28
COc1ccc(SCCC(=O)Nc2nc(C)c(C(C)=O)s2)cc1 | 0
COc1ccc(-c2cc(-c3ccccc3)nc3sc(C(=O)Nc4nsc(-c5ccccc5)n4)c(N)c23)cc1OC | 0
COc1cccc(C(=O)Nc2cc(-c3ccco3)nn2-c2nc(C)c(C)c(=O)[nH]2)c1OC | 0
O=C(CNCCO)N1N=C(c2ccccc2)CC1c1cn(-c2ccccc2)nc1-c1ccccc1 (centres undefined) | 0
O=c1oc2c(Cl)cc(Cl)cc2cc1-c1nc2ccccc2[nH]1 | 40
Cc1ccc(-c2nc(CN3N=NC4C(=O)N(c5ccc(C(C)C)cc5)C(=O)C43)c(C)o2)cc1 (centres undefined) | 0
Cc1oc(-c2cccc(C(F)(F)F)c2)cc1C(=O)Nc1ccc(S(N)(=O)=O)cc1 | 0
NC(CO)C(=O)NNCc1ccc(O)c(O)c1O (centres undefined) | -13!
CCOC(=O)C(CC)Sc1ccc(NC(=O)c2cccs2)nn1 (centres undefined) | 0
Cc1cc(F)ccc1S(=O)(=O)NCC1CCN(C2CCCC2)CC1 | 0
CC(=O)c1ccc(NC(=O)CCc2c(C)[nH]c(=O)[nH]c2=O)cc1 | 0
C=CCNc1nn(CC(=O)Nc2c(C)cccc2CC)c(N)c1-c1nc(-c2ccc(Cl)cc2)no1 | 0
Cc1ccc(F)cc1NC(=O)CSc1nc2c(-c3ccccc3)csc2c(=O)n1C | 0
COc1cn(CC(=O)Nc2ccc(Br)cc2)c(CN2CCC(C)CC2)cc1=O | 0
O=C(CSc1nccc(-c2cccs2)n1)N1CCOCC1 | 0
CCOC(=O)CCc1c(C(=O)OCC)[nH]c2c1CC(=O)NC2 | 32
O=c1[nH]c(SCc2ccc(Cl)cc2Cl)nc2c1cnn2-c1ccccc1 | 0
